# The supplement of paper PMC8975748
# Where a name gives a salt, the structure may show the parent alone.
# Tested on: Saccharomyces cerevisiae BY4741 SeMeCo community
# Experiment: z-score of subpopulation abundance vs DMSO median, subpopulation auxotrophic for LM; higher = larger share of this subpopulation than in DMSO controls
# Conditions: 10 µM; 24 h; SM minimal medium; subpopulation (auxotrophy): LM
# Experimental: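 Fluorescent four-plasmid SeMeCo (self-establishing metabolically cooperating S. cerevisiae BY4741 community; plasmids pH-mRuby2, pL-mWasabi, pU-eCFP, pM-TagRFP657) was grown 24 h in minimal SM medium with each Selleck FDA-approved drug at 10 µM in 384-well plates. Cells were fixed and imaged by high-content confocal microscopy. For each auxotrophic subpopulation (and the prototroph), a z-score gives the deviation from the DMSO vehicle-control population median.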
row,Structure (SMILES),z-score of subpopulation abundance
1,Clc1ccc(COC(Cn2ccnc2)c2ccc(Cl)cc2Cl)c(Cl)c1 (stereo not given) [Miconazole Nitrate],-3.18
2,C[C@H]1COc2c(N3CCN(C)CC3)c(F)cc3c(=O)c(C(=O)O)cn1c23 [Levofloxacin],-0.53
3,CO/N=C(\C(=O)N[C@@H]1C(=O)N2C(C(=O)OCOC(=O)C(C)(C)C)=C(/C=C\c3scnc3C)CS[C@H]12)c1csc(N)n1 [Cefditoren Pivoxil],1.47
4,NC(=O)c1ncn([C@@H]2O[C@H](CO)[C@@H](O)[C@H]2O)n1 [Ribavirin],-0.41
5,C[C@@H]1C/C=C/C=C/C=C/C=C/[C@H](O[C@@H]2O[C@H](C)[C@@H](O)[C@H](N)[C@@H]2O)C[C@@H]2O[C@](O)(C[C@@H](O)C[C@H]3O[C@@H]3/C=C/C(=O)O1)C[C@H](O)[C@H]2C(=O)O [Natamycin],2.04
6,C[C@@H](O)[C@H]1C(=O)N2C(C(=O)O)=C([C@H]3CCCO3)S[C@H]12 [Faropenem Sodium],-0.23
7,CCCCCCCCCCCCCCCCCCOP(=O)([O-])OC1CC[N+](C)(C)CC1 [Perifosine (KRX-0401)],1.78
8,CC1(C)S[C@@H]2[C@H](NC(=O)[C@H](N)c3ccccc3)C(=O)N2[C@H]1C(=O)OCOC(=O)[C@@H]1N2C(=O)C[C@H]2S(=O)(=O)C1(C)C [Sultamicillin],0.38
9,CC(C)(C)CC(C)(C)c1ccc(OCCOCC[N+](C)(C)Cc2ccccc2)cc1 [Benzethonium Chloride],-0.72
10,CO/N=C(\C(=O)N[C@@H]1C(=O)N2C(C(=O)O)=CCS[C@H]12)c1csc(N)n1 [Ceftizoxime sodium],-0.65
11,CC/C(=C(/CC)c1ccc(O)cc1)c1ccc(O)cc1 [Diethylstilbestrol],-0.03
12,COc1ccc2cc3[n+](cc2c1OC)CCc1cc2c(cc1-3)OCO2 [Berberine chloride],0.14
13,C1N2CN3CN1CN(C2)C3 [Methenamine],0.49
14,C[C@H]1O[C@@H](O[C@H]2[C@@H](O)C[C@H](O[C@H]3[C@@H](O)C[C@H](O[C@H]4CC[C@@]5(C)[C@H](CC[C@@H]6[C@@H]5C[C@@H](O)[C@]5(C)[C@@H](C7=CC(=O)OC7)CC[C@]65O)C4)O[C@@H]3C)O[C@@H]2C)C[C@H](O)[C@@H]1O [Digoxin],-0.41
15,CN1C2CCCC1CC(NC(=O)c1nn(C)c3ccccc13)C2 (stereo not given) [Granisetron],-0.49
16,COc1cccc2c1C(=O)c1c(O)c3c(c(O)c1C2=O)C[C@@](O)(C(C)=O)C[C@@H]3O[C@H]1C[C@H](N)[C@H](O)[C@H](C)O1 [Daunorubicin HCl],-1.4
17,O=C(NCCO[N+](=O)[O-])c1cccnc1 [Nicorandil],-0.01
18,CCOc1ccc(NC(C)=O)cc1 [Phenacetin],-1.19
19,CCc1nn(CCCN2CCN(c3cccc(Cl)c3)CC2)c(=O)n1CCOc1ccccc1 [Nefazodone hydrochloride],-0.3
20,CCCCCOc1ccc(-c2cc(-c3ccc(C(=O)N[C@H]4C[C@@H](O)[C@@H](O)NC(=O)[C@@H]5[C@@H](O)[C@@H](C)CN5C(=O)[C@H]([C@H](O)CC(N)=O)NC(=O)[C@H]([C@H](O)[C@@H](O)c5ccc(O)c(OS(=O)(=O)O)c5)NC(=O)[C@@H]5C[C@@H](O)CN5C(=O)[C@H]([C@@H](C)O)NC4=O)cc3)no2)cc1 [Micafungin Sodium],0.72

row,Structure (SMILES),z-score of subpopulation abundance
1,NC(=O)N/N=C/c1ccc([N+](=O)[O-])o1 [Nitrofural],-1.3
2,CCC(=O)c1c(O)cc(O)cc1O [Flopropione],0.21
3,Cc1ncc([N+](=O)[O-])n1C [Dimetridazole],-0.99
4,CN1CCOC(c2ccccc2)c2ccccc2C1 (stereo not given) [Nefopam HCl],-0.2
5,CN1CCN(CCCN2c3ccccc3Sc3ccc(Cl)cc32)CC1 [Prochlorperazine dimaleate salt],0.75
6,CC(C)N1CCN(c2ccc(OCC3COC(Cn4cncn4)(c4ccc(Cl)cc4Cl)O3)cc2)CC1 (stereo not given) [Terconazole],-0.49
7,CCCCN1CCCCC1C(=O)Nc1c(C)cccc1C (stereo not given) [Bupivacaine HCl],-0.93
8,Nc1nc2[nH]cc(CCc3ccc(C(=O)N[C@@H](CCC(=O)O)C(=O)O)cc3)c2c(=O)[nH]1 [Pemetrexed],-3.17
9,CCN(CC)C(=O)N1CCN(C)CC1 [Diethylcarbamazine citrate],-0.13
10,COc1c(N2C[C@@H]3CCCN[C@@H]3C2)c(F)cc2c(=O)c(C(=O)O)cn(C3CC3)c12 [Moxifloxacin HCl],2.74
11,COCCCC/C(=N\OCCN)c1ccc(C(F)(F)F)cc1 [Fluvoxamine maleate],0.51
12,CC(C)c1nc(N(C)S(C)(=O)=O)nc(-c2ccc(F)cc2)c1/C=C/[C@@H](O)C[C@@H](O)CC(=O)O [Rosuvastatin],0
13,C[C@H](NCc1ccc(OCc2cccc(F)c2)cc1)C(N)=O [Safinamide],0.37
14,C[C@@H](O)[C@H]1C(=O)N2C(C(=O)O)=C(S[C@@H]3CN[C@H](CNS(N)(=O)=O)C3)[C@H](C)[C@H]12 [Doripenem Hydrate],-0.44
15,CN1C2CCCC1CC(NC(=O)c1nn(C)c3ccccc13)C2 (stereo not given) [Granisetron HCl],0.45
16,Cc1cccc(C)c1OCC(C)N (stereo not given) [Mexiletine HCl],-0.69
17,CCCNC(C)C(=O)Nc1ccccc1C (stereo not given) [Prilocaine hydrochloride],0.83
18,CN(C)CCc1c[nH]c2ccc(C[C@H]3COC(=O)N3)cc12 [Zolmitriptan],-0.12
19,COc1ccc2[nH]c([S@@+]([O-])Cc3ncc(C)c(OC)c3C)nc2c1 [NEXIUM (esomeprazole magnesium)],0.3
20,CN(C)c1ccc(O)c2c1C[C@H]1C[C@H]3[C@H](N(C)C)C(=O)C(C(N)=O)=C(O)[C@@]3(O)C(=O)C1=C2O [Minocycline HCl],0.75
